This passage reports growth results from PubChem BioAssay (NCI).

About 83,000 compounds went through this panel and 20% of them were active in at least one assay; those are over-represented in the sample as a whole.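 A percent growth of 40 corresponds to 60% growth inhibition; 0 means no net growth; -100 means all cells died. Active threshold: below 10.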 A number with no mark means an inactive call. Calls of active or inactive are those of the source.

This experiment concerns NCI/ADR-RES ovarian. The experiment is described as follows: NCI-60 one-dose screen, 48 h (100 = growth as untreated, 0 = no growth, -100 = all killed). The note with it: 10 µM unless noted.
As to `COc1c(F)ccc(C(=O)Nc2ccc3nc(NC(=O)C4CCCN(S(=O)(=O)C5CC5)C4)sc3c2)c1F` (configuration not stated), the growth was 33.2%.

Regarding `CCOC(=O)C1=C(N)N(c2ccccc2)C2=C(C(=O)CC(C)(C)C2)C1c1ccc(N2CCOCC2)cc1` (configuration not stated), the growth is 100%.

Consider `OCC1(CCCc2ccccc2)CCCN(c2nccc3ccccc23)C1` (configuration not stated), for which the growth is 11.8%.

For the compound `COc1ccc(/C=N/NC(=O)Cn2nc(Cc3ccc(OC)cc3)c3onc(C)c3c2=O)cc1`, the growth is 40.6%.

On to `O=[N+]([O-])c1ccc(/C=C/c2nc3ccccc3n3c(=S)[nH]nc23)cc1`, for which the growth was 85.2%.

Regarding `COC(=O)/C=C/c1cccc2c1C(=O)NC(C)(c1cc3ccccc3oc1=O)N2` (configuration not stated), the growth is 80.1%.

On to `CCN(CC)c1ccc(/C=N/Nc2nc(-c3ccc(Br)cc3)cs2)c(O)c1`, for which the growth was 95.3%.

With `O=C(c1ccccc1)C(c1c[nH]c2ccccc12)c1c[nH]c2ccccc12`, the growth is 47.4%.

Consider `CC1(C)CC[C@]2(C(=O)Nc3ccc(Br)cc3)CC[C@]3(C)C(=CCC4[C@@]5(C)C[C@@H](O)[C@H](O)[C@@](C)(CO)C5CC[C@]43C)C2C1` (some centres not stated), for which the growth is 14.7%.

Take `CC(/C=C1\SC(=S)N(CCCC(=O)NC(CC(C)C)C(=O)O)C1=O)=C\c1ccccc1` (configuration not stated): the growth is 94.1%.

Consider `Cn1cc(-c2cc(N)n3nc(-c4cn(C)c5ccccc45)cc3n2)c2cc(Br)ccc21`, for which the growth is -13.9% (active).

`Cc1ccc(NCC(=O)Cn2cc(COc3ccc(C=Nc4cnc5ccccc5c4)cc3)nn2)cc1`: the growth is 113%.

For `Cc1ccc([C@H]2C(C(=O)c3ccc(Cl)cc3)C3(N[C@@H]2c2ccccc2)C(=O)Nc2ccc(Cl)cc23)cc1` (some centres not stated), the growth is 54.6%.

As for `Cc1cc2nc3c4ccccc4n(CCNCCN(C)C)c3nc2cc1C`, the growth was 24.6%.

Turning to `Cc1ccccc1[C@H]1C(C(=O)c2ccc(Cl)cc2)C2(N[C@@H]1c1ccccc1)C(=O)Nc1ccc(Br)cc12` (some centres not stated), the growth is -55.1% (active).

As for `CC(C)c1sc(NC(=O)c2cc(NC(=O)c3cc(NC(=O)c4cscn4)cn3C)cn2C)nc1C(=O)NCCCN(C)C`, the growth is 103%.

With `CC(=O)OC[C@@]1(C)C2CC[C@]3(C)C(CC=C4C5CC(C)(C)CC[C@]5(C(=O)Nc5ccc(C)cc5)CC[C@]43C)[C@@]2(C)C[C@@H](OC(C)=O)[C@@H]1OC(C)=O` (some centres not stated), the growth is 40.4%.

In the case of `O=C1CC(Sc2n[nH]c(-c3ccncc3)n2)C(=O)N1c1ccc(Br)cc1` (configuration not stated), the growth was 111%.

On to `COc1cc2c3c(n(CCCN4CCC[C@@H]4CO)c(=O)c2cc1OC)-c1cc2c(cc1C3=O)OCO2`, for which the growth was -67.4% (active).

`C=C1CCC2C3(C)COC(c4ccc(F)cc4)OC3CCC2(C)C1C/C=C1/C(=O)OCC1O` (configuration not stated): the growth was -22.4% (active).

As for `Cc1sc(C(NC(=O)OCCn2c([N+](=O)[O-])cnc2C)C(F)(F)Cl)nc1-c1ccc(OC(F)(F)F)cc1` (configuration not stated), the growth is -78.6% (active).

Turning to `CC1[C@H]2[C@H](C[C@H]3[C@@H]4CC=C5c6sc(Nc7ccccc7F)nc6CC[C@]5(C)[C@H]4CC[C@@]32C)O[C@]12CC[C@@H](C)CO2` (some centres not stated), the growth was -33.9% (active).

With `O=C(c1ccccc1)c1ccc2nc(-c3cccc(Cl)c3)[nH]c2c1`, the growth was 104%.

For the compound `OCNc1ccc(-n2cnc3cc(-c4ccc(O)cc4)ccc32)cc1C(F)(F)F`, the growth is 17.2%.

Regarding `CCOC(=O)C(N=Nc1ccc(S(=O)(=O)N=C(N)N)cc1)C(C)=O` (configuration not stated), the growth was 113%.

As for `CCOC(=O)/C=C/c1cccc2c1C(=O)NC(C)(c1cc3cc(Cl)ccc3oc1=O)N2` (configuration not stated), the growth is 22.7%.

As for `C#CCOc1cc(N(CC)CC)ccc1C(C(=O)NC(C)(C)C)N(C(=O)C1CCc2cc(F)ccc2O1)c1ccc(Br)cc1` (configuration not stated), the growth was 89.4%.

As for `CCCCCCCCc1ccc(C(=O)Nc2ccc(C)cc2C(=O)O)cc1C`, the growth was 96.3%.

As for `C#CCOc1cc(N(CC)CC)ccc1C(C(=O)NC(C)(C)C)N(C(=O)C1CCc2cc(F)ccc2O1)c1ccc(F)c(Cl)c1` (configuration not stated), the growth was 72.9%.

Regarding `CCOC(=O)C1=C(N)N(c2ccccc2)C2=C(C(=O)CC(C)(C)C2)C1c1ccc([N+](=O)[O-])cc1` (configuration not stated), the growth is 98.2%.

As for `C=C1CC[C@@H]2[C@]3(C)COC(c4ccccc4)O[C@@H]3CC[C@@]2(C)[C@@H]1C/C=C1/C(=O)OCC1OC(C)=O` (some centres not stated), the growth was -73.1% (active).

Regarding `C#C[C@]1(O)CC[C@H]2[C@@H]3CC=C4c5sc(-c6ccc([N+](=O)[O-])cc6)nc5CC[C@]4(C)[C@H]3CC[C@@]21C`, the growth was 25.7%.
